In the library only some 1.9% were active in any assay of this set; here they are far more common.
LYPLA2 inh: LYPLA2 (human) inhibition in PME1 counter-screen. O95372. recombinant LYPLA2, FP-Rh probe fluorescence polarization. inhibition, % at 5.9 µM. hit rate 0.38% among 320,000;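 active = inhibition above the screen-wide mean plus 3 SD, limit set per campaign, cut at about 26% in these data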;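 note: 0% = LYPLA2 with DMSO and 100% = wells lacking LYPLA2 enzyme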
Fam108B counter: blocks mouse Fam108B hydrolase in RBBP9 counter-screen. inhibition, % at 9.51 µM. recombinant Fam108B, FP-Rh probe fluorescence polarization. hit rate 0.33% among 300,000;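 active = inhibition above the screen mean inhibition plus 3 SD, computed separately per campaign, cut at about 18% in these data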;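 note: inhibitors lower polarization as less probe binds the enzyme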
PME-1 primary: blocks human protein phosphatase methylesterase 1. recombinant PME-1, FP-Rh probe fluorescence polarization. inhibition, % at 5.9 µM. hit rate 0.53% among 320,000;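 active = inhibition above the campaign mean of all compounds plus 3 SD, cut at about 26% in these data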;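 note: competitive labeling of PME-1 active site by serine hydrolase directed probe; 0% = PME-1 with DMSO and 100% = wells lacking PME-1 enzyme; inhibitors block probe labeling so polarization falls and inhibition rises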
Target sequence (Q9Y570 whole entry, looked up): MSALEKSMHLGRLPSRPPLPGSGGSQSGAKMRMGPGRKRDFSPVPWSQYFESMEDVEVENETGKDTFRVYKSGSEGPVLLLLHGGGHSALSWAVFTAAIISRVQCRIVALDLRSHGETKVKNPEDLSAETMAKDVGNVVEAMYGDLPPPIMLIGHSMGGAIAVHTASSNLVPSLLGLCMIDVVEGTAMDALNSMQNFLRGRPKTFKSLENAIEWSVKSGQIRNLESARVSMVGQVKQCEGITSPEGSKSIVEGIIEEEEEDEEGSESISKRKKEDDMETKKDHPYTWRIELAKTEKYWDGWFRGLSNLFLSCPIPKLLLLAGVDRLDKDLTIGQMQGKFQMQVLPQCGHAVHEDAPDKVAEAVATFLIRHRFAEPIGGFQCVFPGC
PREPL inh: inhibits the human prolyl oligopeptidase-like enzyme. recombinant PREPL, fluorescence polarization activity-based probe. Q4J6C6. hit rate 0.68% among 320,000. inhibition, % at 5.96 µM;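 note: 0% = enzyme with DMSO and 100% = wells lacking enzyme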
GSTO1 inh: GSTO1 inhibition, counter-screen for RBBP9 inhibitors; recombinant GSTO1, activity-based probe fluorescence polarization; inhibition, % at 5.96 µM; hit rate 1.1% among 300,000; AID 1974;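 active = inhibition above the campaign mean inhibition plus 3 SD, cut at about 35% in these data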;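 note: 0% = GSTO1-1 with DMSO and 100% = wells lacking GSTO1-1 enzyme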
Target sequence (P78417 whole entry, looked up): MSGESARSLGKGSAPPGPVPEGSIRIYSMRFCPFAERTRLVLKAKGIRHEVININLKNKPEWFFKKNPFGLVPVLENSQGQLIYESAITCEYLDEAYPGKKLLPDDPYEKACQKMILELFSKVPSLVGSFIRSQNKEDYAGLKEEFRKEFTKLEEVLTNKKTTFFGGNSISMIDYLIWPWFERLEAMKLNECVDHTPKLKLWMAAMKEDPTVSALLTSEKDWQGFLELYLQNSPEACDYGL
LYPLA1 counter: counter-screen for PME1 inhibitors: inhibitors of human LYPLA1 | O75608 | recombinant LYPLA1, FP-Rh probe fluorescence polarization | inhibition, % at 5.9 µM | hit rate 0.16% among 320,000;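 active = inhibition above the mean of all tested compounds plus 3 SD, set per campaign, cut at about 14% in these data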;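 note: inhibitors block serine hydrolase probe labeling of LYPLA1 so polarization falls; 0% = enzyme with DMSO and 100% = wells lacking LYPLA1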
GSTO1 confirm: GSTO1 (human) inhibition, confirmation; shares compounds with GSTO1 inh; recombinant GSTO1, probe fluorescence polarization; inhibition, % at 5.96 µM; hit rate 54% among 2,400; AID 2176;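 active = inhibition above the primary screen's cutoff, its mean inhibition plus 3 SD, cut at about 35% in these data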;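 note: loss of polarization as inhibitors block binding of rhodamine sulfonate ester activity probe; 0% = GSTO1 with DMSO and 100% = wells lacking GSTO1 enzyme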
LYPLA1 confirm: counter-screen for PME1 inhibitors: confirmation of human LYPLA1 inhibitors; AID 2233; shares compounds with LYPLA1 counter; inhibition, % at 5.9 µM; hit rate 69% among 480; recombinant LYPLA1, FP-Rh probe fluorescence polarization;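 active = mean inhibition across replicates above the hit cutoff set in the primary screen, cut at about 15% in these data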;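 note: loss of FP-Rh probe labeling of LYPLA1 seen as lower polarization; 0% = LYPLA1 with DMSO and 100% = wells lacking LYPLA1 enzyme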
LYPLA2 conf: counter-screen for PME1 inhibitors: confirmation of human LYPLA2 inhibitors; shares compounds with LYPLA2 inh; recombinant LYPLA2, FP-Rh probe fluorescence polarization; inhibition, % at 5.9 µM; hit rate 72% among 1,100;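 active = mean inhibition across replicates above the hit cutoff set in the primary screen, cut at about 26% in these data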;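 note: blocked labeling of the enzyme by serine hydrolase FP-Rh probe lowers polarization; 0% = enzyme with DMSO and 100% = wells lacking LYPLA2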
PREPL confirm: human PREPL inhibition, confirmation; shares compounds with PREPL inh; inhibition, % at 5.96 µM; AID 2803; hit rate 67% among 2,000; recombinant PREPL, fluorescence polarization activity probe;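 note: 0% = protein with DMSO and 100% = wells lacking protein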
Numbers without * were called inactive; x = no result given. Cut-off read from the data, not from the text of the source, unless noted: active = inhibition above about 43%; inactive = the rest.

SMILES	LYPLA2 inh	Fam108B counter	PME-1 primary	PREPL inh	GSTO1 inh	LYPLA1 counter	LYPLA1 confirm	others
Oc1[nH]c2ccc(Br)cc2c1N=NC(=S)N1CCOCC1	-3	2	4	23	-31	-3	x
COc1cccc(-c2[nH]nc3c2C(c2ccsc2)C(C#N)=C(N)O3)c1 (stereo not given)	6	-1	-6	13	51*	4	x	GSTO1 confirm=33
O=C(CSc1n[nH]c(=O)[nH]c1=O)Nc1ccc2c(c1)C(=O)c1ccccc1C2=O	16	12	8	35	61*	14*	5	GSTO1 confirm=78*
Cc1cccc(NC(=O)CN(CC2CCCO2)C(=O)c2cc(S(=O)(=O)N(C)C)ccc2F)c1C (stereo not given)	x	x	x	11	x	x	x
CCn1c2ccccc2c2cc(NC(=O)c3cccc([N+](=O)[O-])c3C)ccc21	7	10	2	26	1	-2	x
O=C(/C=C/c1ccccc1)N1CCN(CCN2C(=O)c3cccc4cccc(c34)C2=O)CC1	64*	-3	-3	-7	-1	37*	35*	LYPLA2 conf=59*
COC(=O)c1ccccc1Nc1ccccc1	-2	4	-1	-7	7	3	x
COc1ccc(Cl)cc1NC(=O)CN(C)C(=O)c1ccc2c(c1)CC(c1ccccc1)OC2=O (stereo not given)	-3	x	5	12	x	-1	x
COc1ccc(Cl)cc1NC(=O)CN1CCC(n2nnc3ccccc32)CC1	-3	2	2	2	3	15*	19*
COc1ccc(CC(=O)N/N=C(\C)CC(=O)Nc2ccc3c(c2)OCCO3)cc1OC	3	-2	-2	2	-1	3	x
O=c1[nH]nc(CNc2ccc(O)cc2)c2ccccc12	34*	8	45*	41	82*	16*	5	GSTO1 confirm=-2;LYPLA2 conf=5
COc1ccc(-n2nc(C(=O)NCC(=O)N3CCN(Cc4ccccc4)CC3)c3ccccc3c2=O)cc1OC	38*	5	-5	16	-2	20*	45*	LYPLA2 conf=64*
O=C(CCl)Nc1ccccc1Sc1ccc(Cl)cc1	8	-3	2	-4	90*	0	x	GSTO1 confirm=94*
Fc1ccccc1-c1csc(=Nc2cccnc2)n1CC1CCCO1 (stereo not given)	-1	-3	9	11	4	0	x
COC(=O)CCC(=O)OC1(C)C(=O)C2=CN(CC(C)C)C(c3ccc(OC)cc3)=CC2=C(Br)C1=O (stereo not given)	8	1	5	74*	59*	-2	x	GSTO1 confirm=53*;PREPL confirm=48*
Cc1ccc(NC(=O)CS(=O)CC(=O)Nc2ccccc2-c2ccc(C)o2)cc1 (stereo not given)	41*	4	35*	11	31	33*	0	LYPLA2 conf=-5
Cc1ccc(C2C(C#N)=C(N)Oc3n[nH]c(-c4cccs4)c32)cc1 (stereo not given)	3	1	-2	-3	40*	0	x	GSTO1 confirm=8
Cc1c(C(=O)O)cccc1-c1ccc(/C=N/n2cnnc2)o1	8	1	0	18	15	1	x
O=C(Nc1cccc2ncccc12)c1ccc(Cl)cc1	0	-1	-2	-2	9	29*	3
O=C(NC1CCCC1)c1ccc2nc(-c3ccco3)c(-c3ccco3)nc2c1	-9	18	10	62*	63*	-12	x	GSTO1 confirm=38*;PREPL confirm=34
O=C(CCCc1ccccc1)N1CCN(c2ccc([N+](=O)[O-])cc2)CC1	39*	3	4	-15	-1	33*	41*	LYPLA2 conf=54*
CC(C)N1CC=C2C(C#N)=C(N)C(C#N)(C#N)C(c3ccccc3)C2C1 (stereo not given)	-1	3	1	3	9	1	x
COc1ccc(/C=C2/Sc3ccc(C(=O)NCCCN4CCOCC4)cc3NC2=O)cc1OC	7	-4	15	40	-256	37*	67*
COc1ccc(CNC(=O)C2CCC(CNS(=O)(=O)c3cccc4nsnc34)CC2)cc1 (stereo not given)	10	0	-1	-1	1	0	x
COc1ccccc1N1CCN(C(=O)CN(C)S(=O)(=O)c2cc(C)ccc2OC)CC1	-5	-4	-4	-4	5	-1	x
SMILES	LYPLA2 inh	Fam108B counter	PME-1 primary	PREPL inh	GSTO1 inh	LYPLA1 counter	LYPLA1 confirm	others
CCOc1ccc(NC(=S)NC(=O)c2c(Br)cnn2C)c([N+](=O)[O-])c1	21	-2	2	5	0	18*	59*
Cc1cc(NC(=O)Cn2cnc3sccc3c2=O)no1	x	x	x	17	x	x	x
O=C(O)c1ccc(/C=C2\SC(=S)N(Nc3ccccc3)C2=O)cc1	0	3	2	2	1	-2	x
Cn1c(=O)c2cc(NCc3ccccc3)nnc2n(C)c1=O	25	14	29*	36	81*	19*	3	GSTO1 confirm=16
O=C(Oc1ccc(OC(=O)c2ccco2)c(S(=O)(=O)c2ccc(Br)cc2)c1)c1ccco1	-3	1	-1	94*	49*	-3	x	GSTO1 confirm=4;PREPL confirm=93*
COc1ccc(OC)c2c1sc(=NC(=O)C1COc3ccccc3O1)n2C (stereo not given)	4	1	0	-5	0	1	x
Cc1ccc(CNC(=O)C2CCN(S(=O)(=O)c3ccc4c(c3)CC(C)N4C(=O)C3CCC3)CC2)o1 (stereo not given)	12	-5	5	13	-17	16*	19*
CCC(=O)N1CCN(c2nc(CC)nc3sc4c(c23)CCCC4)CC1	5	4	3	0	-4	-2	x
COC(=O)CCC(=O)OC1(C)C(=O)C2=CN(CC3CC3)C(c3ccc(OC)cc3)=CC2=C(Br)C1=O (stereo not given)	4	7	3	69*	51*	0	x	GSTO1 confirm=36*;PREPL confirm=56*
O=C1C(Cc2c[nH]c3ccccc23)NC(=S)N1Cc1ccccc1 (stereo not given)	-7	4	2	-40	8	38*	1
O=C(CN(c1cccc([N+](=O)[O-])c1)S(=O)(=O)c1ccccc1)N(Cc1ccccc1)Cc1ccccc1	-3	1	5	-1	-2	-4	x
O=C1C(=O)c2ccccc2C([O-])=C1[n+]1ccccc1	10	-1	1	-2	24	3	x
COc1ccc(C2NN=C(c3c[nH]c4ccccc34)C2O)cc1 (stereo not given)	-13	4	5	9	-10	-7	x
CCCN1CCC(=O)N([C@H](CSc2ccc(Br)cc2)c2ccccc2)CC1	-3	4	-6	-6	53*	-2	x	GSTO1 confirm=8

Bioassay records: PubChem BioAssay, The Scripps Research Institute Molecular Screening Center
